We go through 22 compounds from PubChem BioAssay (NCATS).

A short description of assay [1]: Primary qHTS for inhibitors of nuclear receptor binding SET domain protein 2 (NSD2) in an isogenic RCH-ACV NSD2 p.E1099K mutant (9B) (AID 1645876). Further: nearly all actives have a fitted effect of over 70% in size. Further: potency means the concentration at half of the fitted maximal effect. Background: qHTS replaces the single test concentration by a dilution series.
Assay [2] addresses Glutathione peroxidase 1 (Homo sapiens) (UniProt P07203). The assay can be described thus: Primary qHTS Assay for Inhibitors of Recombinant Selenoprotein Glutathione Peroxidase 1 (GPX1) (AID 1845191). Further: nearly all actives have a fitted effect of over 65% in size. In short, it runs like this: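 NADPH consumption tracked by fluorescence at 340/450 nm between t=0 and t=15 min, room temperature. Final mix: 10 nM GPX1, 100 nM glutathione reductase, 1 mM GSH, 0.5 mM NADPH, 0.5 mM cumene hydroperoxide, 0.01% BSA; 30 min compound–enzyme preincubation.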

Assay [3] deals with Phospholipid hydroperoxide glutathione peroxidase GPX4 (Homo sapiens) (UniProt P36969). The assay can be described thus: Primary qHTS Assay for Inhibitors of Recombinant Selenoprotein Glutathione Peroxidase 4 (GPX4) (AID 1845192). Further: nearly all actives have a fitted effect of over 65% in size. Further: potency means the concentration at half of the fitted maximal effect. On activity change, negative = inhibition: on the % scale 0 is the no-effect control and ±100 the full control effect. The method in brief:
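NADPH consumption followed by fluorescence at 340/450 nm, t=0 and after 15 min at room temperature. Reaction started with cumene hydroperoxide (0.5 mM final) after 30 min compound–GPX4 preincubation; final 200 nM GPX4, 100 nM GR, 1 mM GSH, 0.5 mM NADPH.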

Assay [4] in a line: qHTS drug screen for cell cycle checkpoint inhibitors in PARPi-resistant BRCA-mutant ovarian cancer cell lines. (AID 1963452; calls by dose curve). To be noted: PEO1/OlaR viability, CellTiter-Glo luminescence, 96 h, stronger effect = lower value. The method in brief:
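PEO1, PEO4 and PEO1/OlaR ovarian cancer cells, 600 per well, exposed 96 h at 37C to a dilution series. Viability read by CellTiter-Glo luminescence, normalized to DMSO and empty wells; activity summarized as Z-AUC.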

A short description of assay [5]: Primary qHTS for inhibitors of nuclear receptor binding SET domain protein 2 (NSD2) in an RCH-ACV wild type WT cells (2C) (AID 1645877). Further: nearly all actives have a fitted effect of over 70% in size. Further: potency means the concentration at half of the fitted maximal effect.
In assay [6] the target is Catechol O-methyltransferase (Homo sapiens) (UniProt P21964). The assay can be described thus: Confirmatory Screen for Target Class Profiling of Small Molecule Inhibitors of Methyltransferases (AID 1745852). On activity change, negative = inhibition: on the % scale 0 is the no-effect control and ±100 the full control effect. The conditions noted are these: MTase-Glo luminescence, SAH detection, recombinant enzyme; measured here: COMT max response; stronger effect = lower value.
Chain of Catechol O-methyltransferase (Homo sapiens) (P21964 whole entry, looked up): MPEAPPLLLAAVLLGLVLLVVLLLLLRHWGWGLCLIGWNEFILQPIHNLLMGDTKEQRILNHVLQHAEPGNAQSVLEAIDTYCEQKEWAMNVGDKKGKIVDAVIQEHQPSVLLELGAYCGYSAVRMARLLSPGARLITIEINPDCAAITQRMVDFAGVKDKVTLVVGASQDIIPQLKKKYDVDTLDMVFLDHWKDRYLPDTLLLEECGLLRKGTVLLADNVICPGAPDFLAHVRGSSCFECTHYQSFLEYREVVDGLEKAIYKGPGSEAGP
Assay [7] deals with Guanidinoacetate N-methyltransferase (Homo sapiens) (UniProt Q14353). The description is as above. The conditions noted are these: MTase-Glo luminescence, SAH detection, recombinant enzyme; activity change, negative = inhibition: at 57.3 µM (top of the series) unless noted.
Assay [8] concerns the target Nicotinamide N-methyltransferase (Homo sapiens) (UniProt P40261). Described as above. The conditions noted are these: MTase-Glo luminescence, SAH detection, recombinant enzyme; measured here: NNMT max response; stronger effect = lower value.
For assay [9], the target named is Phenylethanolamine N-methyltransferase (Homo sapiens) (UniProt P11086). Described as above. To be noted: MTase-Glo luminescence, SAH detection, recombinant enzyme; measured here: PNMT max response; stronger effect = lower value.
Chain of Phenylethanolamine N-methyltransferase (Homo sapiens) (P11086 whole entry, looked up): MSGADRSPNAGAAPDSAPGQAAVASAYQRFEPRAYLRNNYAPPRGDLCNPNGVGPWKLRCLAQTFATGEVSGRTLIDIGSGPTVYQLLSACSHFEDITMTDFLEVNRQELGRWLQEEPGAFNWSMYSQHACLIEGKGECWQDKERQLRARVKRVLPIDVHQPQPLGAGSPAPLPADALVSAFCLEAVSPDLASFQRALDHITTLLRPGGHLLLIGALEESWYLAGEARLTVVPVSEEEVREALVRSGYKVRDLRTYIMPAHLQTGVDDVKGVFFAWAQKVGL
Assay [10] is described as follows: NCATS anti-infectives library activity on HEK293 viability as a counter-qHTS vs the C. elegans viability qHTS (AID 1745854).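 Further: HEK293 cells exposed to compounds for 24 hr before the viability read; on the % scale 0 is the no-effect control and ±100 the full control effect.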 In short, it runs like this: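 Compound titrations (final up to 41.7 uM) were incubated with HEK293 cells for 24 hr at 37C under 5% CO2. Viable cells were quantified with CellTiter-Glo after 10 min at ambient temperature.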
The nature of assay [11]: NCATS anti-infectives library activity on the primary C. elegans qHTS viability assay (AID 1745855; calls by dose curve). In short, it runs like this: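 Titration-based screen in worms: eggs hatched overnight in M9, L1 larvae fed TOP10 capsules in S medium with compound, incubated 21 °C for 7 days; fluorescent objects gated by size and intensity at days 0, 3 and 7.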
Assay [12] has as its target Tyrosine-protein kinase Yes (Homo sapiens) (UniProt P07947). Description: qHTS for small molecule inhibitors of Yes1 kinase: Primary Screen (AID 686947).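 Further: plate controls were DMSO with enzyme for no effect and no-enzyme DMSO wells for full effect; nearly all actives have a fitted effect of over 60% in size.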 In short, it runs like this:
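In this qHTS format, inhibition is expressed relative to DMSO controls with enzyme (maximum) and without enzyme (minimum). The 60 min room-temperature reaction uses 0.1 mM ATP, with ADP detected by luminescence.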

Assay [13] in a line: qHTS for small molecule inhibitors of Yes1 kinase: Counter Assay (AID 686950).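 Further: no kinase present so only ADP-Glo detection of a fixed ADP amount is tested; luminescence from ADP-Glo reporting ADP in a fixed ATP and ADP mixture; 0% = DMSO wells with ATP plus ADP and -100% = ATP-only wells without ADP.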 The method in brief: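 ADP-Glo luminescence read after a 60 min room-temperature incubation of compound with an ATP/ADP mix (0.08 mM/0.02 mM) and no kinase, following a 20 min compound preincubation. Signal scaled between ATP+ADP (max) and 0.1 mM ATP-only (min) wells; Tris pH 7.5, Mg2+, DTT.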
Where [14] appears, read: measured here: PEO1 parental Z-AUC.

Results filed as inconclusive are left out. Active and inactive are the calls of the source. Unless noted, the call rests on the fitted dose curve; in most records, active means well fitted curve in the direction sought with a large enough effect; inconclusive means small, poorly fitted or top-dose-only effect, or another doubt; inactive means no such curve, though single readings can be large; an effect the other way counts as inactive or inconclusive. Where a SMILES comes first, the peptide text is derived from it. [ ]: non-standard residue; d: D form. Dip = N[C@H](C(=O)O)C(c1ccccc1)c1ccccc1

Chain of Phospholipid hydroperoxide glutathione peroxidase GPX4 (Homo sapiens) (P36969 whole entry, looked up): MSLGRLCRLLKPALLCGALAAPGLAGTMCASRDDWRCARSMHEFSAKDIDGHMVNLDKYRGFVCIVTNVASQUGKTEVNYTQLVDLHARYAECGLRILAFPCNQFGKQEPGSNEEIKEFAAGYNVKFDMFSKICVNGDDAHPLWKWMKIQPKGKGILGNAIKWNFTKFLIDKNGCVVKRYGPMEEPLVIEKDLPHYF
Chain of Glutathione peroxidase 1 (Homo sapiens) (P07203 whole entry, looked up): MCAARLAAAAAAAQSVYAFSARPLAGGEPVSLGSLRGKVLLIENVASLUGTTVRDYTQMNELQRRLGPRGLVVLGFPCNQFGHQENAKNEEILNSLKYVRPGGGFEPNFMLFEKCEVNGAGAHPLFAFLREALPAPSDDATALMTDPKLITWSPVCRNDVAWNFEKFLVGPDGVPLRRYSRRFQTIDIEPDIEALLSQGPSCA
Chain of Nicotinamide N-methyltransferase (Homo sapiens) (P40261 whole entry, looked up): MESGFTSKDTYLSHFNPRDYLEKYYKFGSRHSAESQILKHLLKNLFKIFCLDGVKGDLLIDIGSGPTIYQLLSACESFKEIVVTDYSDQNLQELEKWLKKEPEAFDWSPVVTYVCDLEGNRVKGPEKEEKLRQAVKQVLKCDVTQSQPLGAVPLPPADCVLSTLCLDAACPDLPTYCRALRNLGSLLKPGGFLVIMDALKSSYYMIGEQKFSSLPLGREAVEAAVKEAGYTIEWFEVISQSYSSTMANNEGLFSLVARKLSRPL
Chain of Tyrosine-protein kinase Yes (Homo sapiens) (P07947 whole entry, looked up): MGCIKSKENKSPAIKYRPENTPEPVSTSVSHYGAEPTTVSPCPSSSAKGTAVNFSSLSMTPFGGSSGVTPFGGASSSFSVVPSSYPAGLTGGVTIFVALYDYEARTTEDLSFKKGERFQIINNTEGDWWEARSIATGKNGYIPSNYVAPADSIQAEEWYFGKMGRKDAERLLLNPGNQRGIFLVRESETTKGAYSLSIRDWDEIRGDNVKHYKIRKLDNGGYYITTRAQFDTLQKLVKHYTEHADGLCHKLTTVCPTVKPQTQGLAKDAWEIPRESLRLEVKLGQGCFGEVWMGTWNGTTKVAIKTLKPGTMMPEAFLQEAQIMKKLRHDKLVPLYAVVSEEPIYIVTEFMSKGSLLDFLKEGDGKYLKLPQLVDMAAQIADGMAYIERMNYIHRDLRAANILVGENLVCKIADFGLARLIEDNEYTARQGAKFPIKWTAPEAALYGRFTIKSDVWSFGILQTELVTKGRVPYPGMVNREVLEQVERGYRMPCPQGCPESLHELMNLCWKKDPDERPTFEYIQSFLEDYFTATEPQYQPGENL

`CC1(C)OCCn2c1nc1c(N3CCOCC3)nc(-c3cnc(N)nc3)nc12`: the Potency in [1] is 0.332 µM (active). Also, the Potency entry in [2] and in assay [3] was “inactive” in each case. Besides, the Z-AUC in [4] was -0.953 (inactive); in [4] (setting [14]) it was -0.219; in [4] (measured here: PEO4 Z-AUC), -0.151.
As for `[2H]C([2H])([2H])C(O)([C@@H](C)/C=C/[C@@H](C)[C@H]1CC[C@H]2/C(=C/C=C3C[C@@H](O)C[C@H](O)C3)CCC[C@]12C)C([2H])([2H])[2H]`, the Potency entry in assay [1], in assay [5] and in assay [3] was “inactive” each time. Further, the Z-AUC is 1.18 (inactive) in [4], 0.263 in [4] (setting [14]) and 0.327 in assay [4] (measured here: PEO4 Z-AUC).
Turning to `COc1cc2c(NC3CCN(C)CC3)nc(N3CCCN(C)CC3)nc2cc1OCCCN(C)C`, in assay [1], the Potency result is “inactive”. The activity is 3.04% in [6], -9.37% in assay [8] and -4.66% in assay [9]. Also, the activity change, negative = inhibition in assay [7] came to 3.96%. In [3], the Potency was 18 µM (active). The Z-AUC in assay [4] is -0.893 (inactive); in [4] (setting [14]), -0.915; in assay [4] (measured here: PEO4 Z-AUC), -1.6.
For the compound `C[C@]12CCCN1CC1=NNC(=O)c3cc(F)cc4[nH]c2c1c34`, the Potency in assay [1] is 10.5 µM (active). Also, in [10], the outcome is “inactive”. Moreover, the Potency result in [11], in assay [2] and in assay [3] was “inactive” in each case.
For `CC(C)(C)NC(=O)c1cncn1C1CCN(c2ccc(-c3nnc(C(F)(F)F)o3)cn2)CC1`, the Potency in assay [1] was 2.63 µM (active). Besides, the Potency entry in assay [2] and in [3] was “inactive” each time. For the same compound, the Z-AUC was -0.537 (inactive) in assay [4], 0.427 in [4] (setting [14]) and 0.071 in assay [4] (measured here: PEO4 Z-AUC).
`CC(C)(C)C[C@H]1N[C@@H](C(=O)NC2CCC(O)CC2)[C@H](c2cccc(Cl)c2F)[C@@]12C(=O)Nc1cc(Cl)ccc12` (stereo partly drawn): in assay [1], the Potency was 1.48 µM (active). Besides, the Potency result in [2] and in [3] was “inactive” each time.
In the case of `COc1ccc2c(c1)[C@@H]1C[C@]1(C(=O)N1[C@@H]3CC[C@H]1CN(C)C3)Cn1c-2c(C2CCCCC2)c2ccc(C(=O)NS(=O)(=O)N(C)C)cc21`, the Potency in assay [1] is 20.6 µM (active). In assay [10], the outcome was “inactive”.
Turning to `Cc1noc(-c2ccc(-c3ccc(C4(C(=O)O)CC4)cc3)cc2)c1NC(=O)O[C@H](C)c1ccccc1`, the Potency in [1] was 16.6 µM (active); in assay [5], 16.6 µM (active); in [3], 9.04 µM (active). In addition, the Z-AUC in [4] is 1.39 (inactive); in assay [4] (setting [14]), 1.53; in assay [4] (measured here: PEO4 Z-AUC), 1.53.
In the case of `COc1ccc(Oc2cc(NCCC(F)(F)F)c3ncc(-c4ccc(C(=O)NC5CC5)c(C)c4)n3n2)c(F)c1F`, the Potency in assay [1] is 0.0235 µM (active); in [5] it was 0.0148 µM (active). For the same compound, the Potency result in [3] is “inactive”. Moreover, the results for the Z-AUC in [4], in assay [4] (setting [14]) and in assay [4] (measured here: PEO4 Z-AUC) were 1.26 (inactive), 0.0575 and -0.837, respectively.
Consider `CCCCCc1ccc(/C=C/[C@H](O)[C@@H](CO)NC)cc1`, for which, in assay [1], the Potency is 23.1 µM (active). The Potency entry in assay [2] is “inactive”.
With `NCCCC[C@H](NC(=O)[C@@H](NC(=O)[C@H](Cc1c[nH]c2ccccc12)NC(=O)[C@H](CCCCN)NC(=O)[C@H](CCCCN)NC(=O)[C@H](Cc1c[nH]c2ccccc12)NC(=O)[C@H](Cc1c[nH]c2ccccc12)NC(=O)[C@H](CCCCN)NC(=O)[C@@H](N)CCCCN)C(c1ccccc1)c1ccccc1)C(N)=O` (H-KKWWKKW[Dip]K-NH2), the Potency is 13.2 µM (active) in assay [1] and 20.9 µM (active) in assay [5]. Also, the Potency entry in [3] was “inactive”. For the same compound, the Z-AUC in assay [4] is 0.988 (inactive); in [4] (setting [14]), 0.826; in assay [4] (measured here: PEO4 Z-AUC), 0.857.
As to `NC(=O)C1=C(O)[C@@]2(O)C(=O)C3=C(O)c4c(O)cccc4C[C@H]3C[C@H]2CC1=O`, the Potency in assay [1] is 4.17 µM (active); in assay [5], 3.32 µM (active). Moreover, the Z-AUC in assay [4] is -0.543 (inactive); in assay [4] (setting [14]) it was -1.08; in assay [4] (measured here: PEO4 Z-AUC) it was -1.12.
In the case of `[N-]=[N+]=N[C@]1(CO)O[C@@H](n2ccc(N)nc2=O)[C@@H](O)[C@@H]1O`, the Potency in [1] was 5.17 µM (active). Further, the outcome in assay [10] is “inactive”.
Consider `C[C@H](NC(=O)c1c(N)nn2cccnc12)c1cc2cccc(C#Cc3cnn(C)c3)c2c(=O)n1-c1ccccc1`, for which the Potency in assay [1] was 1.62 µM (active); in assay [5], 3.62 µM (active). Besides, the Potency result in assay [3] was “inactive”. Moreover, the values for the Z-AUC in [4], in assay [4] (setting [14]) and in [4] (measured here: PEO4 Z-AUC) were -0.378 (inactive), 0.564 and 0.799, respectively.
On to `CCOC(=O)C1=CCCCC1S(=O)(=O)Nc1ccc(F)cc1Cl` (stereo not drawn), for which the Potency in assay [1] is 20.9 µM (active); in [5] it was 18.6 µM (active). The Potency result in assay [2] is “inactive”. Moreover, the Z-AUC in assay [4] is 1.33 (inactive); in assay [4] (setting [14]), 1.11; in assay [4] (measured here: PEO4 Z-AUC), 1.15.
For `Nc1nc2cc(-c3ccc4ncc(C(=O)N5CCOCC5)n4c3)ccc2o1`, the Potency in assay [1] is 8.33 µM (active). The Potency result in assay [2] and in [3] was “inactive” throughout. The Z-AUC in assay [4] was 1.25 (inactive); in assay [4] (setting [14]), 0.336; in assay [4] (measured here: PEO4 Z-AUC), 0.353.
As to `NC(=O)c1cc(F)cc2c1C(=O)N(C1CCN(C3CCC(F)(F)CC3)CC1)C2`, the Potency entry in [1] and in assay [3] was “inactive” in each case. For the same compound, in [10], the outcome was “inactive”. Further, the Z-AUC in assay [4] is -0.257 (inactive); in [4] (setting [14]), -0.805; in assay [4] (measured here: PEO4 Z-AUC), -0.459.
Regarding `Cc1noc(C)c1-c1ccc(-c2cc(C(N)=O)c(NC(N)=O)s2)c(O[C@H]2CCNC2)c1`, the Potency in assay [1] was 16.6 µM (active). Moreover, the Potency result in [2] was “inactive”.
As to `N#Cc1cc2cc(CN3CCC(Nc4ncnc5sc(CC(F)(F)F)cc45)CC3)c(O)cc2n1Cc1cn[nH]c1`, the Potency in assay [1] was 13.2 µM (active); in [5] it was 11.8 µM (active). The Potency result in assay [3] was “inactive”. The values for the Z-AUC in assay [4], in assay [4] (setting [14]) and in assay [4] (measured here: PEO4 Z-AUC) were -1.24 (inactive), -1.35 and -1.55, respectively.
In the case of `COc1ccc(S(=O)(=O)N2CCc3cccc(-c4ccncc4)c32)cc1`, the Potency in assay [1] was 0.833 µM (active). Further, the Potency entry in assay [2] and in assay [3] was “inactive” each time. The Z-AUC in assay [4] is -1.73 (inactive); in assay [4] (setting [14]), -1.49; in assay [4] (measured here: PEO4 Z-AUC), -1.55.
For the compound `CC1=C2C[C@H]3[C@@H](CC[C@@H]4C[C@H](NS(C)(=O)=O)CC[C@@]43C)[C@@H]2CC[C@@]2(C1)O[C@@H]1C[C@H](C)CN[C@H]1[C@H]2C`, the Potency in [1] and in assay [5] was 13.2 µM (active) each time. In addition, in assay [3], the Potency result was “inactive”. The Z-AUC in [4] was 0.848 (inactive); in assay [4] (setting [14]) it was 0.333; in assay [4] (measured here: PEO4 Z-AUC), -0.208.
On to `Nc1nonc1-c1nc2cnccc2n1C1CC1`, for which the outcome in [12] and in assay [13] was “inactive” throughout. For the same compound, the Potency in assay [1] is 20.6 µM (active); in [5] it was 8.2 µM (active). Moreover, the Potency result in assay [2] was “inactive”.
